Shown are actives, neighbours in structure and some others; about 22% of the full set was active somewhere.
CYP2C19 inh = human CYP2C19 inhibition; actives 21% (n = 96,000); inhibition, % at 5 µM; P33261; AID 778; CYP2C19 Supersomes, luciferin-H EGE luminescence, 30 min;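 active = CYP2C19 inhibition above a set limit at 5 µM in the primary screen, cut at about 50% in these data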;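 note: plate controls were negative control wells for no effect and 2.5 mM tranylcypromine positive control for full effect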
Target sequence (P33261 whole entry, looked up): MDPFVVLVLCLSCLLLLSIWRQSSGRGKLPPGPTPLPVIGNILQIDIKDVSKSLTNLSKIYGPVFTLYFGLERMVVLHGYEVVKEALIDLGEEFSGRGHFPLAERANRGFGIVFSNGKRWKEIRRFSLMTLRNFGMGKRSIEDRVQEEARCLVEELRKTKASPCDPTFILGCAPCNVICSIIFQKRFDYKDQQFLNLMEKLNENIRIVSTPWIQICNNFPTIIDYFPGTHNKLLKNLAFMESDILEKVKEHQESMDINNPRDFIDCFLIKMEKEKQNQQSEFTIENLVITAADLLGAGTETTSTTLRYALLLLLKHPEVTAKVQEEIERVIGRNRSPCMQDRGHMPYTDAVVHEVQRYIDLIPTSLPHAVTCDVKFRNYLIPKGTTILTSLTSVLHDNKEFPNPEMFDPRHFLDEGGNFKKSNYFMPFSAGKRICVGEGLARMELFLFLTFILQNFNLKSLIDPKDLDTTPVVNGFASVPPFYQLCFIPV
CYP2C9 activ = activators of human CYP2C9. P11712. recombinant CYP2C9, luciferin-H conversion, luminescence; active compounds read high; factor 1 = untreated enzyme, 0 = blocked. activation factor at 5 µM. actives 1.4% (n = 96,000);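 active = activation factor of 2 or more for CYP2C9 at a 5 µM dose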;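 note: 0 = sulfaphenazole-blocked wells and 1 = vehicle-only wells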
CYP2C9 inhib = blocks human cytochrome P450 2C9 | P11712 | CYP2C9 Supersomes, luciferin-H conversion, luminescence | inhibition, % at 5 µM | actives 20% (n = 96,000);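 active = blocking of liver enzyme CYP2C9 beyond about 50% at 5 µM, limit read from the data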
CYP2C19 act = cytochrome P450 2C19 (human) activation. AID 1025. recombinant CYP2C19, luciferin-H EGE luminescence; active compounds read high; 0 = fully inhibited enzyme, 1 = untreated enzyme. activation factor at 5 µM. P33261. 96,000 tested, under 10 active;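 active = activation factor of at least 2 at 5 µM in the primary screen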;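 note: 0 = wells with 2.5 mM tranylcypromine and 1 = vehicle-only wells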
Measles CPE = protection of cells from measles virus; Measles virus-infected cells, CPE protection, absorbance; protection (pct of control), % at 4 µM; actives 1.5% (n = 140,000); AID 841; in the data active = protection mostly above about 24%, no sharp cut-off; inactive = mostly below about 26%
* hit, by the source's call; / = not tested or not shown.

SMILES | CYP2C19 inh | CYP2C9 activ | CYP2C9 inhib | CYP2C19 act | Measles CPE
CC(C)NC(=O)CCNS(=O)(=O)c1ccc(Br)cc1 | 50.1* | 1.8 | -75.7 | 0.5 | 14.2
CCc1nc2oc3cc(OC)ccc3c(=O)c2c(=O)n1Cc1ccccc1 | 53.2* | 0.5 | 48.9 | 0.5 | 9.5
O=c1c2c3c(sc2n(CCN2CCCCC2)c(=O)n1Cc1ccco1)CCCCC3 | 45.3 | 0.4 | 60.7* | 0.5 | 2.9
CC(=O)Oc1oc(-c2ccccc2)nc1C=Nc1ccccc1 | 32.7 | 0.7 | 33.5 | 0.7 | 12.5
CN(C)/C=N/C(=S)Nc1ccc(Br)cc1F | 58.9* | 0.8 | 22.7 | 0.4 | 2.2
CC(C)(C)C(=O)Nc1nnc(-c2ccncc2)o1 | / | / | / | / | 15.4
O=C(c1ccc(N2CCCCS2(=O)=O)cc1)N1CCN(c2ccc(N3CCOCC3)nn2)CC1 | -9.6 | 1 | 0.9 | 1.1 | 1.2
CC1(C)CC(=O)C2=C(C1)OC(N)=C(C#N)C21CCN(C(=O)OCc2ccccc2)CC1 | 22.2 | 0.9 | 11.5 | 0.8 | 8.4
Cc1nc(CC(=O)Nc2nc(C(C)(C)C)cs2)cs1 | 47.3 | 0.8 | 17.0 | 0.5 | 17.4
CCOC(=O)CC1ON(C)C(=O)N1c1ccc([N+](=O)[O-])cc1 (stereo unspecified) | 97.9* | 0.8 | 20.5 | 0 | 3.1
CC1(C(=O)NCc2ccccc2)Oc2ccccc2NC1=O (stereo unspecified) | 77.3* | 0.2 | 76.5* | 0.2 | 9.8
CCOc1ccc(C(C)(C)C)cc1S(=O)(=O)N1CCOCC1 | 67.9* | 0.5 | 50.3* | 0.3 | 24.8
COCCCn1c(SCC(=O)Nc2cccc(C(=O)OC)c2)nnc1-c1ccncc1 | 81.3* | 0.2 | 79.4* | 0.2 | 15.0
Cc1nn(CC(O)CN2c3ccccc3Sc3ccccc32)c(C)c1Br (stereo unspecified) | 88.6* | 0.1 | 93.0* | 0.1 | 11.6
Cc1cc(C)n(CC(O)COc2ccccc2C(=O)Nc2ccccc2)n1 (stereo unspecified) | 90.7* | 0.1 | 88.3* | 0.1 | 3.5
Cc1ccc2cc(COC(=O)c3ccncc3)c(=O)[nH]c2c1 | 92.3* | 0.3 | 65.6* | 0.1 | 5.4
CN1CCN(C(=O)c2ccc(S(=O)(=O)c3ccc(Br)cc3)cc2)CC1 | 2.5 | 1 | 0.1 | 1 | 4.8
Cc1ccc2oc(-c3cccc(NC(=O)Cc4cccs4)c3)nc2c1 | 20.7 | 0.2 | 83.5* | 0.8 | 2.8
COc1ccc(NC(=O)CN(c2cc(C)cc(C)c2)S(=O)(=O)c2c(C)noc2C)cc1 | 7.3 | 0.8 | 17.2 | 0.9 | 17.5
CCOC(=O)CSc1n[nH]c(NC(=O)c2cccc(C)c2)n1 | 24.9 | 0.7 | 32.9 | 0.8 | 12.1
C=CCSc1nnc2c(n1)OC=Nc1ccc(Br)cc1-2 | 52.6* | 0.4 | 60.4* | 0.5 | 11.1
CCC/C(O)=C1\C(=O)CC(c2ccccc2)CC1=NC (stereo unspecified) | 6.8 | 1.2 | -23.5 | 0.9 | 3.2
CC(=O)c1cc2c(cc1NS(=O)(=O)c1ccc(C)cc1)OCO2 | 63.0* | 1.1 | -11.9 | 0.4 | 1.8
CC1CCCCC1n1c(=S)[nH]c2ccccc2c1=O (stereo unspecified) | 72.0* | 0.8 | 20.1 | 0.3 | 19.8
O=C(COC(=O)C1CCC(=O)N1)Nc1ccc(Br)cc1 (stereo unspecified) | / | / | / | / | 9.2
SMILES | CYP2C19 inh | CYP2C9 activ | CYP2C9 inhib | CYP2C19 act | Measles CPE
COc1ccc(NC(=O)c2oc3ccccc3c2NC(=O)c2ccco2)cc1 | 59.8* | 0.8 | 18.7 | 0.4 | 16.5
CC(C)C(CC(=O)N1CCCCC1)C1CCOC(C)(C)C1 (stereo unspecified) | / | / | / | / | 13.4
Cc1ccc(S(=O)(=O)NCCC(=O)NCc2ccc3c(c2)OCO3)cc1C | 37.7 | 2.1* | -110.8 | 0.6 | 16.3
O=C(NCc1ccco1)[C@@H]1CCCN1C(=O)c1cccs1 | 9.6 | 1 | 2.5 | 0.9 | 5.5
Cc1noc(C)c1C(=O)Nc1ccc(F)c(F)c1 | 37.1 | 0.9 | 10.4 | 0.6 | 10.7
O=C1CCCN1c1ccc(S(=O)(=O)Oc2cccc(Cl)c2)cc1[N+](=O)[O-] | 66.5* | 0.5 | 45.5 | 0.3 | 11.1
O=C(/C=C/c1cccc(Br)c1)NCC1CCCCC1 | / | / | / | / | 2.6

Source: PubChem
